# High-throughput results: PubChem, National Center for Advancing Translational Sciences (NCATS)
# POLK inh: blocks human DNA polymerase kappa activity. Q9UBT6. purified Pol kappa, fluorescent DNA synthesis assay, 10 min. Potency, µM (top dose mostly 107 µM), most hits filed as inhibitors. 400,000 tested, 0.53% active. AID 588579
#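 10 nM Pol kappa was preincubated with compounds for 15 min at room temperature. Reaction started with 50 nM (final) substrate. Fluorescence read kinetically at 0 and 10 min.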
# POLH inh: blocks human DNA polymerase eta activity. Q9Y253. recombinant Pol eta, fluorescent DNA replication assay. Potency, µM (doses to about 114 µM), usual class: inhibitors. 390,000 tested, 1.2% active. AID 588591
#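 Pol eta at 10 nM preincubated with compounds 15 min at room temperature; reaction started with fluorescent substrate (50 nM final) and read kinetically at 0 and 10 min.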
# POLI inh: blocks human DNA polymerase iota activity. Q9UNA4. Pol iota fluorescent replication assay, 10 min. Potency, µM (top dose mostly 115 µM), usual class: inhibitors. 390,000 tested, 1% active. AID 588590
#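 Pol iota at 10 nM preincubated 15 min with compounds at room temperature; reaction started with fluorescent substrate, 50 nM final. Fluorescence read kinetically at 0 and 10 min; buffer-only wells as negative control.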
# FEN1 inhibitor: blocks human flap endonuclease 1. P39748. Recombinant FEN1 flap cleavage, fluorescence, 15 min. Potency, µM (titrated, usually from 114 µM), hits mostly inhibitors. 390,000 tested, 0.35% active. AID 588795; further: nearly all actives have a fitted effect of over 65% in size
# Target sequence (P39748 whole entry, looked up): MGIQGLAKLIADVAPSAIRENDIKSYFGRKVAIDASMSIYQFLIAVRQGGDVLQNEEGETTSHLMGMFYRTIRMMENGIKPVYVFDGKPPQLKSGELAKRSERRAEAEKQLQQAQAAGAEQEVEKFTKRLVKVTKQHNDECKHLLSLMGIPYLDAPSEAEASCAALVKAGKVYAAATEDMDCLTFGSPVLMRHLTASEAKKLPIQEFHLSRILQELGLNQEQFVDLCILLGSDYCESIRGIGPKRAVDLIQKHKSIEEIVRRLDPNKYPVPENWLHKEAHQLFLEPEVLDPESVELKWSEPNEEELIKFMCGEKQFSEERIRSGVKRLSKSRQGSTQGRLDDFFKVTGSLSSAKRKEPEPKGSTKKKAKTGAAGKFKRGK
#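 Quantitative HTS format: each compound was titrated, incubated with 10 nM nuclease for 15 min at room temperature, then challenged with flap substrate at 50 nM final. Signal change over 15 min gave concentration–effect curves.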
# WRN helicase inh: inhibitors of human WRN helicase; Q14191; WRN helicase unwinding, fluorescent forked duplex, kinetic; Potency, µM (highest dose often 114 µM), hits mostly inhibitors; 360,000 tested, 0.46% active; further: nearly all actives have a fitted effect of over 55% in size
#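 Enzyme (20 nM final) and test compound sit together 15 min at room temperature before substrate addition. Substrate is a single-forked duplex oligonucleotide (100 nM) labelled with fluorophore and quencher, with 2 mM ATP; helicase unwinding raises red fluorescence, read kinetically.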
# Pol beta inh: blocks human DNA polymerase beta activity | Pol beta primer extension/strand displacement, fluorescence kinetic | Potency, µM (series often up to 114 µM), usual class: inhibitors | 340,000 tested, 1.3% active
#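 Kinetic readout of DNA synthesis with strand displacement by Pol beta. Compound and 10 nM enzyme sit 15 min at room temperature; 50 nM substrate starts the reaction, read immediately and at 10 min.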
# A number is an active result; . = inactive; ? = inconclusive; / = no result shown; [ ] = another dose, or the depositor's remark. Rows were chosen to be rich in hits. Some 2.4% of all compounds tested hit in one or more screens of this group. The call rests on the fitted dose curve; in most records, active means well fitted curve in the direction sought with a large enough effect; inconclusive means small, poorly fitted or top-dose-only effect, or another doubt; inactive means no such curve, though single readings can be large; an effect the other way counts as inactive or inconclusive.
SMILES,POLK inh,POLH inh,POLI inh,FEN1 inhibitor,WRN helicase inh,Pol beta inh
COc1ccc(-c2csc(C(C#N)=C(O)CSc3nccn3C)n2)cc1OC,.,45µM,14µM,.,?,/
COc1ccc(-n2cccc2/C=C2/NC(=O)N(c3cccc(Cl)c3)C2=O)cc1,.,.,.,.,.,.
O=C(C[n+]1c2ccccc2cc2ccccc21)c1ccc(F)cc1,.,/,.,.,/,/
Cc1ccc(C)c(NC(=O)c2cnc(N3CCCC3)nc2C)c1,.,/,.,.,/,.
Cc1cc(C)nc(Nc2nc3ccccc3o2)n1,.,.,.,.,.,.
CN(C)Cc1cc(O)c(CN(C)C)cc1O,15.8µM,79.4µM,7.08µM,?,.[11.6 µM],10µM
O=c1cc(-c2cccc(O)c2O)oc2ccccc12,12.6µM,/,/,/,/,/
COc1ccc(/C=C2/SC(=O)N(CCC(=O)Nc3ccc(S(=O)(=O)Nc4nccs4)cc3)C2=O)cc1,.,31.6µM,?,?,?,22.4µM
COc1ccc2[nH]c(C(O)C(O)c3nc4c(OC)c(OC)ccc4[nH]3)nc2c1OC (stereo not given),.,/,.,?,/,/
COc1ccc(C(=O)Nc2c(N)nc(SCC(=O)Nc3ccc(NC(C)=O)cc3)[nH]c2=O)cc1OC,?,?,79.4µM,.,.,?
O=C(Cn1c(=O)n(Cc2ccco2)c(=O)c2c3c(sc21)CCCCC3)c1ccccc1,.,?,?,.,?,10µM
O=C1/C(=C\c2ccc(O)cc2)SC(=S)N1Cc1ccccc1,.,.,?,.,.[11.6 µM],?
COc1cc(/C=C2\C(=N)N3N=C(S(C)(=O)=O)SC3=NC2=O)ccc1OCCOc1ccccc1C,.,50.1µM,.,.,50.1µM,50.1µM
CCCCc1nc2ccccc2n2c(-c3ccc(C)cc3)c3c(=O)n(C)c(=O)n(C)c3c12,.,.,.,.,/,.
O=C(Nc1ccc(Cl)cc1)C1CCN(c2nc3ccccc3n3cccc23)CC1,.,.,.,.,/,.
Cc1ccc(S(=O)(=O)N2CCN(c3nc(-c4cncn4C)nc4ccccc34)CC2)cc1,.,/,.,.,/,/
CN(C)S(=O)(=O)c1cccc(NC(=S)Nc2cccc3cnccc23)c1,.,.,2.82µM,?,.,.
CC[C@H](C)NC(=O)c1ccc(Cn2c(=S)[nH]c3c([nH]c4ccc(OC)cc43)c2=O)cc1,.,17.8µM,?,.,.[11.6 µM],?
N/C(=N\OC(=O)c1ccc(Br)cc1)c1cccc([N+](=O)[O-])c1,.,.,?,.,.,18µM
CC(=O)Nc1nonc1-c1nnc(SCC(=O)Nc2cccc(F)c2)n1-c1ccccc1,.,.,.,.,/,.
O=C(Nc1cccc(-c2nc3cccnc3s2)c1)c1cccnc1Cl,.,.,.,.,.,.
O=Cc1ccccc1C=O,23.8µM,/,/,/,/,/
O=C(CSc1nc2ccc(Cl)cc2[nH]1)NCc1ccco1,.,.,.,.,?,.
CN(C)c1ccc(CNC(=O)c2cccc(NC(=O)N3CCSc4ncccc43)c2)cc1,.,.,.,.,/,.
Cc1ccc(C(=O)Nc2cc3cc(Cl)ccc3oc2=O)cc1,.,.,.,.,/,.
SMILES,POLK inh,POLH inh,POLI inh,FEN1 inhibitor,WRN helicase inh,Pol beta inh
O=[N+]([O-])c1cc(-c2ccc(/C=N\n3cnnc3)o2)cc([N+](=O)[O-])c1,?,?,22.4µM,.,.,56.2µM
CCc1ccccc1NC(=O)CCS(=O)(=O)c1ccc(Br)cc1,.,.,.,.,.,35.5µM
CCOc1ccc(N2C(=O)c3cccnc3C2Nc2ccc(Cl)cc2)cc1 (stereo not given),.,.,?,.,.,.
CCC(C)NC(=O)CSc1nc2n[nH]c(C)c2c(=N)n1-c1cc(Cl)ccc1C (stereo not given),.,.,.,.,/,.
O=C1CC(c2ccccc2)Cc2[nH]c(=O)c(-c3nc(-c4ccc(F)cc4)cs3)cc21 (stereo not given),.,.,?,?,/,.
Cc1ccc(/C=C2\SC(=S)N(NS(=O)(=O)c3ccc(C)cc3)C2=O)cc1,.,?,.,.,.[11.6 µM],79µM
CCc1nnc(NC(=O)c2cc(C)nc3ccccc23)s1,.,.,.,.,.,.
COc1cccc(-n2c(SCC(=O)N3CCc4ccccc43)nc3c([nH]c4ccccc43)c2=O)c1,.,.,.,.,/,.
CCOc1ccc(NC(=O)Nc2ccc3nsnc3c2)cc1,.,.,.,.,.,.
COC1=C(OC)C(=O)c2ccccc2C1=O,.,?,22µM,?,/,28µM
CN(C)c1ccc(C=C2C(=O)c3ccccc3C2=O)cc1,.,/,.,.,/,/
CC(C)C(=O)Nc1cc2c3c(c1)CCC(=O)N3CCC2,?,.,35µM,.,.,.
Cc1ccc(S(=O)(=O)NCC2CCC(C(=O)NCCc3ccc(Cl)cc3)CC2)cc1 (stereo not given),.,.,.,.,/,.
S=c1[nH]nc(-c2ccccn2)n1/N=C/c1ccc(-c2ccccc2Br)o1,.,.,79.4µM,.,.,50.1µM
CN(CC(=O)O)c1ccc(C=O)cc1,.,/,.,.,/,/
Cc1ccc(N2CC(C(=O)Nc3ccc(S(=O)(=O)Nc4nccs4)cc3)CC2=O)cc1C (stereo not given),.,.,.,.,.,.
C[C@@]1(C(=O)O)NCCc2cc(O)c(O)cc21,1.8µM,/,/,/,/,/
COc1ccc(-c2cc(-c3ccc(Cl)cc3)c(C#N)c(SCC(=O)O)n2)cc1,.,.,.,.,.,31.6µM
Cc1ccc(N2CC(C(=O)N3CCN(c4ccccn4)CC3)CC2=O)cc1 (stereo not given),?,50µM,?,.,.[11.6 µM],/
Cc1ccc(C(=O)OC2=C(C(=O)c3ccccc3)N(C)S(=O)(=O)c3ccccc32)cc1,.,.,89µM,.,/,?
O=S1(=O)N=C(SCCO)c2ccccc21,.,.,.,.,.,.
Cc1[nH]c2ccccc2c1C(=O)COC(=O)C1CC(=O)N(Cc2ccco2)C1 (stereo not given),.,.,.,.,.,.
Nn1cnnc1N/N=C/c1ccc(Cl)cc1Cl,.,.,11µM,?,.,.
O=C(Nc1cccc([N+](=O)[O-])c1)c1ccc2nc(N3C(=O)CCC3=O)sc2c1,.,.,.,.,45µM,.
CCOc1ccc(C(=O)c2ccc(O)c(O)c2O)cc1,3.55µM,/,/,/,/,/
CC(C)c1ccc(-c2noc(SCC(=O)N3CCN(c4ccccc4F)CC3)n2)cc1,.,.,.,.,/,?
